Results filed as inconclusive are left out. A call without a number means that no potency is given here. The source made the active and inactive calls. Unless noted, the call rests on the fitted dose curve.
Experiment: qHTS assay for small molecule agonists of the antioxidant response element (ARE) signaling pathway (AID 743202; active means well fitted activation curve with a large enough effect in the signal ratio in the repeat runs, not every such curve was filed as active; the % refers to the signal ratio)
Details: HepG2 ARE-bla reporter, beta-lactamase FRET, 16 h; series mostly up to 73.3 µM
Method in brief: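 ARE-bla HepG2 cells (beta-lactamase reporter under the antioxidant response element), plated 5 hours, then exposed to compounds 16 hours at 37 C. LiveBLAzer B/G FRET substrate added for 2 hours at room temperature; fluorescence intensity read.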

Row | SMILES | Potency
1 | Cc1ccc(S(=O)(=O)NC(=O)NN2CCCCCC2)cc1 | inactive
2 | Nc1ccc(O)c(C(=O)O)c1 | inactive
3 | CC(=O)NS(=O)(=O)c1ccc(N)cc1 | inactive
4 | O=C(O)c1cccc([N+](=O)[O-])c1 | inactive
5 | CC(O)CN(CCN(CC(C)O)CC(C)O)CC(C)O (configuration not stated) | inactive
6 | O=c1ccc2ccccc2o1 | inactive
7 | NC(=O)c1cnccn1 | inactive
8 | CCCCOC(=O)CC(CC(=O)OCCCC)(OC(C)=O)C(=O)OCCCC | inactive
9 | O=C(O)CS | inactive
10 | O=C(c1ccccc1)c1ccccc1 | inactive
11 | c1ccc2[nH]ccc2c1 | inactive
12 | CCCN(CCC)S(=O)(=O)c1ccc(C(=O)O)cc1 | inactive
13 | CCCCC(CC)COC(=O)/C=C/c1ccc(OC)cc1 (configuration not stated) | inactive
14 | COc1ccc2[nH]cc(CCNC(C)=O)c2c1 | inactive
15 | Nc1ccc(S(=O)(=O)Nc2nccs2)cc1 | inactive
16 | O=S(=O)(O)c1ccc2cc(O)ccc2c1 | inactive
17 | O=C1NC(=O)c2ccccc21 | inactive
18 | CCCCC1C(=O)N(c2ccccc2)N(c2ccccc2)C1=O | inactive
19 | Cc1cn([C@H]2C[C@H](N=[N+]=[N-])[C@@H](CO)O2)c(=O)[nH]c1=O | inactive
20 | Cc1ccc(O)cc1 | inactive

Experiment: qHTS assay for small molecule agonists of the antioxidant response element (ARE) signaling pathway - cell viability counter screen (AID 743203); further: nearly all actives have a fitted effect of over 55% in size
Details: ARE-bla HepG2 viability, CellTiter-Glo luminescence, 16 h; series mostly up to 73.3 µM
Method in brief: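 HepG2 cells carrying ARE-driven beta-lactamase; 2,000 cells/well; 5 hrs plating; compound pinned from DMSO; 16 hrs 37C/5% CO2; CellTiter-Glo added; 30 min RT; luminescence.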

Row | SMILES | outcome
21 | C[C@]12C=CC(=O)C=C1CC[C@@H]1[C@@H]2[C@@H](O)C[C@@]2(C)[C@H]1CC[C@]2(O)C(=O)CO | inactive
22 | Nc1ccc(O)c(C(=O)O)c1 | inactive
23 | OCCc1ccccc1 | inactive
24 | CC(O)CN(CCN(CC(C)O)CC(C)O)CC(C)O (configuration not stated) | inactive
25 | O=C(O)CCCCC(=O)O | inactive
26 | O=C(O)CS | inactive
27 | CCCNC(=O)NS(=O)(=O)c1ccc(Cl)cc1 | inactive
28 | O=C(O)CCC(=O)O | inactive
29 | CCCN(CCC)S(=O)(=O)c1ccc(C(=O)O)cc1 | inactive
30 | COc1ccc2[nH]cc(CCNC(C)=O)c2c1 | inactive
31 | Cn1c(=O)c2[nH]cnc2n(C)c1=O | inactive
32 | Nc1ccc(S(=O)(=O)Nc2nccs2)cc1 | inactive
33 | O=S(=O)(O)c1ccc2cc(O)ccc2c1 | inactive
34 | O=C1NC(=O)c2ccccc21 | inactive
35 | CCCCC1C(=O)N(c2ccccc2)N(c2ccccc2)C1=O | inactive
36 | Cc1cn([C@H]2C[C@H](N=[N+]=[N-])[C@@H](CO)O2)c(=O)[nH]c1=O | inactive
37 | Cc1ccc(O)cc1 | inactive

From PubChem BioAssay (Tox21)
